Bioassay records (PubChem BioAssay)
Shown are actives, neighbours in structure and some others; about 7.6% of the full set was active somewhere.
Cav3 T inh: blocks human Cav3.2 T-type calcium channel | O95180 | Cav3.2-expressing cells, Fluo-4 calcium fluorescence FDSS; stronger effect = lower value | B-score at 10 µM | 100,000 tested, 4% active;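 active = single-dose well whose peak fluorescence ratio is a statistical outlier from its plate by either plate-standardised score or position-corrected B-score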
M1 antag: M1 muscarinic receptor (rat) antagonism | P08482 | 64,000 tested, 3.4% active | CHO-M1 cells, Fluo-4 calcium, ACh EC80 antagonist mode; stronger effect = lower value | B-score at 10 µM;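 active = calcium fluorescence response, raw or row-and-column corrected B-score, differing from the plate sample mean either way at a set confidence level, mostly lower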
M1 ag: activates the M1 muscarinic receptor. CHO-M1 cells, Fluo-4 calcium fluorescence, agonist mode; stronger effect = higher value. B-score at 10 µM. 64,000 tested, 3% active;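 active = fluorescence rise, raw or as B-score row- and column-corrected plate score, outside the 99.7% band of its plate's samples, either direction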
PLAP activator: activates human placental alkaline phosphatase; purified PLAP enzyme, luminescent substrate read-out; stronger effect = higher value; 96,000 tested, 1.2% active; P05187; activation fold at 20 µM; AID 696; in the data active = activation fold above about 2
Each line names hits and unclear results; the compound was inactive in the other large screens.

CCN(CCCNC(=O)CN(C)S(=O)(=O)c1cccc2nsnc12)c1ccccc1	none (no result: Cav3 T inh)
Cc1ccc(Nc2nc(N)nc(CN3CCN(Cc4ccc5c(c4)OCO5)CC3)n2)cc1Cl	Cav3 T inh -5.2
CCOC(=O)Cc1csc(NC(=O)CSc2nnnn2-c2ccc(F)cc2)n1	Cav3 T inh -4.5
O=C(NCc1ccccc1)C12CN(Cc3ccccc3)CC1C(c1cccc([N+](=O)[O-])c1)=NO2 (centres undefined)	Cav3 T inh -3.4 (no result: M1 antag, M1 ag)
O=C(COc1ccccc1Cl)N1CCN(c2ccc([N+](=O)[O-])c(N3CCOCC3)c2)CC1	none (no result: M1 antag, M1 ag)
Cc1ccc(NC2c3ccccc3C(=O)N2CCN2CCOCC2)cc1 (centres undefined)	none (no result: M1 antag, M1 ag)
COc1ccc(CCNC(=O)C(=O)NCc2ccc(C)cc2)cc1OC	none (no result: M1 antag, M1 ag)
Cc1ccc(C)c(NC(=O)CSc2nc3c(c(=O)n2C)SC(C)C3)c1 (centres undefined)	none
CCCN1C(=O)/C(=C/C=C2\N(CC)c3ccccc3C2(C)C)SC1=S	Cav3 T inh -4.5 (no result: M1 antag, M1 ag)
CC(Sc1nnnn1-c1ccccc1)C(=O)Nc1ccc(Cl)cn1 (centres undefined)	Cav3 T inh -5.1
COC(=O)C(NC(=O)c1ccccc1)(Nc1nc(C)cs1)C(F)(F)F (centres undefined)	none
C#CC(CO)N(CCN(Cc1ccccc1)C(C#C)CO)Cc1ccccc1 (centres undefined)	Cav3 T inh -6.7
Cc1ccc(C(c2sc3nc(C)nn3c2O)N2CCN(c3ccccc3F)CC2)cc1 (centres undefined)	Cav3 T inh -5.5
FC(F)(F)c1cc(-c2cccs2)nc(-n2cc(Cl)cn2)n1	none (no result: M1 antag, M1 ag)
CC(C)OP(=O)(OC(C)C)C(NC(=O)c1cccc([N+](=O)[O-])c1)C(N)=O (centres undefined)	none (no result: M1 antag, M1 ag)
O=C(Nc1ccc2nc(-c3ccccn3)[nH]c2c1)C1CCCCC1	PLAP activator 2.3 (no result: M1 antag, M1 ag)
CS(=O)(=O)N(CC(=O)N1CCCCC1)c1ccc2c(c1)OCO2	none (no result: Cav3 T inh)
NC(=O)C1(N2CCCCC2)CCN(Cc2ccccc2Cl)CC1	none
O=C(CN1C(=O)c2ccccc2C1=O)NCC1COc2ccccc2O1 (centres undefined)	M1 antag 1.2
COc1ccc(S(=O)(=O)Nc2ccccc2C(F)(F)F)cc1	none
Cc1nn(-c2nc3ccccc3n2Cc2ccccc2)c2c1C(=O)CC(C)(C)C2	Cav3 T inh -5
O=S(=O)(Nc1ncnc2sc3c(c12)CCC3)c1ccc2ccccc2c1	Cav3 T inh -4.7 (no result: M1 antag, M1 ag)
COc1ccc([N+](=O)[O-])cc1NC1C2CC3CC(C2)CC1C3 (centres undefined)	none (no result: M1 antag, M1 ag)
Clc1ccc(-c2nnc(-c3ccco3)o2)cc1	Cav3 T inh -4.5
COC(=O)/C=C/CSC1=N/C(=C/c2ccc(-n3cncn3)cc2)C(=O)N1	none (no result: M1 antag, M1 ag)
CCCCNC(=O)Nc1ccnn1C1CCCCC1	M1 antag 2.4
CCOC(=O)c1cc2c(C)n(-c3ccc(OCC)cc3)c(C)c2ccc1=O	none (no result: M1 antag, M1 ag)
CC(C)Cn1c(SCC(=O)c2ccc(Cl)s2)nnc1-c1ccco1	Cav3 T inh -5.6
Cc1oc(-c2ccccc2)cc1C(=O)Nc1cccc(C(=O)O)c1	none
CCn1cc(Cl)c(C(=O)Nc2nc3ccccc3n2CCN2CCCCC2)n1	PLAP activator 2.3
CCOc1cc(C)c(C(C)C)cc1S(=O)(=O)NCc1ccccn1	none
COc1cc(C(C(=O)NC2CCCCC2)N(Cc2cccs2)C(=O)Cc2c[nH]c3ccccc23)cc(OC)c1OC (centres undefined)	Cav3 T inh -6.5 (no result: M1 antag, M1 ag)
CCOC(=O)C1C(=O)Nc2nc3ccccc3n2C1C(C)C (centres undefined)	none
N#CC1(Cc2ccc(Cl)cc2)c2ccccc2C=CN1C(=O)c1ccccc1 (centres undefined)	Cav3 T inh -3.2 (no result: M1 antag, M1 ag)
CC(C)CC(NS(=O)(=O)c1ccc2c(c1)oc(=O)n2C)C(=O)N1CC=C(c2ccccc2)CC1 (centres undefined)	PLAP activator 2.5
O=C(Cn1c(=O)oc2cc(S(=O)(=O)N3CCCC3)ccc21)N1CCc2ccccc2C1	Cav3 T inh -5.7 (no result: M1 antag, M1 ag)
Cc1nc(N2CCOCC2)c2cc(-c3ccccc3)sc2n1	none
O=C(Nc1ccc2c(c1)OCCO2)c1ccc(Cl)c(S(=O)(=O)N2CCOCC2)c1	none
O/N=C(\c1ccc(Cl)cc1)c1ncc(C(F)(F)F)cc1Cl	Cav3 T inh -6.1 (no result: M1 antag, M1 ag)
c1ccc(N2CCN(c3ncnc4c3oc3ccccc34)CC2)cc1	none (no result: Cav3 T inh)
COc1cc(OC)nc(Oc2ccccc2C(=O)Oc2ccc(F)cc2Cl)n1	none (no result: M1 antag, M1 ag)
COc1cccc(N2CCN(C3CC(=O)N(c4ccc(Cl)c(Cl)c4)C3=O)CC2)c1 (centres undefined)	Cav3 T inh -6.4
CCOC(=O)CSc1ncc(OC)c(Sc2ccc(Cl)cc2)n1	Cav3 T inh -11 (no result: M1 antag, M1 ag)
CCOc1cc(S(=O)(=O)n2cc(-c3ccc(F)cc3)c(N)n2)cc(OCC)c1OCC	Cav3 T inh -5.5
O=C1NC(=O)C(CC(=O)N(Cc2ccco2)C2(C(=O)NC3CCCC3)CCCCC2)N1 (centres undefined)	none (no result: Cav3 T inh)
N#CC1=C(N2CCCCC2)c2cc3c(n2C1=O)CCCC3	none (no result: M1 antag, M1 ag)
CCS(=O)(=O)N1Cc2ccccc2CC1C(=O)N1CCN(c2cccc(C)c2C)CC1 (centres undefined)	none (no result: Cav3 T inh)
CN(C)S(=O)(=O)c1ccc(NC(=O)N2CCN(c3ccccc3)CC2)cc1	none (no result: Cav3 T inh, M1 antag, M1 ag)
COc1ccc(-n2c(Cc3cccn3C)nnc2SCC(=O)Nc2cccc(NC(C)=O)c2)cc1	none
O=C(CSc1nc2scc(-c3ccco3)c2c(=O)n1-c1ccccc1)N1CCOCC1	none
Cc1cc(C)c2c(-n3cccc3)c(C(=O)NNS(=O)(=O)c3ccc(Cl)cc3)sc2n1	Cav3 T inh -5.1 (no result: M1 antag, M1 ag)
O=C(NCc1ccc(OC(F)(F)F)cc1)C12CN(Cc3ccccc3)CC1C(c1cccc([N+](=O)[O-])c1)=NO2 (centres undefined)	Cav3 T inh -3.8 (no result: M1 antag, M1 ag)
CC(C)(C)NC(=O)NC(=O)CSc1nnc(COc2ccccc2Cl)o1	Cav3 T inh -6 (no result: M1 antag, M1 ag)
O=C(NCc1ccccc1)C(c1ccccc1)N(Cc1ccc2c(c1)OCO2)C(=O)Cc1cccs1 (centres undefined)	Cav3 T inh -1.9 (no result: M1 antag, M1 ag, PLAP activator)
Cn1cc(C(=O)Nc2ccc(F)c(F)c2)cn1	none (no result: M1 antag, M1 ag)
CCN(CC)C(=O)C(C)OC(=O)c1ccc(O)cc1 (centres undefined)	none (no result: M1 antag, M1 ag)
Cc1ccc(C)c(N2CCN(C(=O)CCNC(=O)Cn3ccc4ccccc4c3=O)CC2)c1	none
CCOC(=O)Cc1csc(NC(=O)CSc2nnnn2-c2ccc(C)cc2C)n1	none (no result: M1 antag, M1 ag, PLAP activator)
CC(OC(=O)c1ccccc1NCc1ccco1)C(=O)Nc1ncc(Cl)cc1Cl (centres undefined)	none (no result: Cav3 T inh)
CC(=O)Nc1cccc(OCC(O)Cn2c(C)nc3ccccc32)c1 (centres undefined)	none (no result: M1 antag, M1 ag, PLAP activator)
CCN(C(=O)CSc1nc2ccccc2n1CCc1ccccc1)C1CCS(=O)(=O)C1 (centres undefined)	PLAP activator 2.4 (no result: M1 antag, M1 ag)
Cc1ccccc1-n1c(CSC(=N)N)nc2ccccc2c1=O	PLAP activator 2.3 (no result: M1 antag, M1 ag)
O=C(NC1CCCCC1)c1ccc(S(=O)(=O)N2CCOCC2)cc1	none
O=[N+]([O-])c1ccc(N=Nc2ccc(O)cc2O)cc1	Cav3 T inh -8.8 (no result: M1 antag, M1 ag)
O=C(NCC1COc2ccccc2O1)C1CCCN(S(=O)(=O)c2cnc[nH]2)C1 (centres undefined)	none
COc1ccc(NC(=O)/C(Cl)=C(/Cl)S(=O)(=O)Cc2ccc(C)cc2)cn1	none (no result: M1 antag, M1 ag)
Cc1cc(C)c2c(-n3cccc3)c(C(=O)NNS(=O)(=O)c3ccccc3)sc2n1	none (no result: M1 antag, M1 ag)
